We go through 40 compounds from PubChem BioAssay (NCATS).

Results filed as inconclusive are left out. Active and inactive are the calls of the source. Calls follow the shape of the dose curve; as a rule, active = well fitted curve in the direction sought with a large enough effect; inconclusive = small, poorly fitted or top-dose-only effect, or another doubt; inactive = no such curve, though single readings can be large; an effect the other way counts as inactive or inconclusive.
Also: nearly all actives have a fitted effect of over 35% in size.
Potency is read from the fitted curve at half-maximal effect.

The first assay is described as follows: Quantitative highthroughput screen to assess conditional lethalithy of NOMO1 cells grown in Human Plasma-Like Medium with dialyzed fetal bovine serum (HPLM+ds) (AID 1963878).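 As to viability: 100% = DMSO wells and 0% = empty wells on each plate.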 Particulars: NOMO1 AML cells in HPLM+ds, CellTiter-Glo viability, 48 h; series mostly up to 45.8 µM; viability: at the top concentration. Put shortly: (§1)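 Each medium arm—HPLM with 10% dialyzed FBS, or RPMI1640 with 5 mM glucose and 10% untreated or dialyzed FBS—was screened against an 11-point, 3-fold compound titration for 48 h at 37 °C, with CellTiter-Glo luminescence as endpoint.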
For orientation: In ATP-based viability assays light output follows the ATP content of the culture.
Consider `CC(C)N(CCCNC(=O)Nc1ccc(C(C)(C)C)cc1)C[C@H]1O[C@@H](n2cc(Br)c3c(N)ncnc32)[C@H](O)[C@H]1O`, for which the Potency is 20.9 µM (active).
The same measure, in the same setting: with `CC(C)[N+]1(C)[C@@H]2CC[C@H]1CC(OC(=O)C(CO)c1ccccc1)C2` (stereo not given in full) the figure was 13.2 µM (active); with `Oc1ccc(C=Cc2cc(O)cc(O)c2)cc1`, 14.8 µM (active).
The same measure, in the same setting: under `CC1=C(C(=O)Nc2cc3cn[nH]c3cc2F)C(c2ccc(C(F)(F)F)cc2)CC(=O)N1` (stereo not given) stands 11.8 µM (active); under `Nc1nc(F)nc2c1ncn2[C@@H]1O[C@H](COP(=O)(O)O)[C@@H](O)[C@H]1O`, 9.35 µM (active); under `COc1cc(O)c2c(c1)C(=O)c1cc(C)cc(O)c1C2=O`, 9.11 µM (active).
The same measure, in the same setting: with `CO[C@@H](C(=O)N1Cc2[nH]nc(NC(=O)c3ccc(N4CCN(C)CC4)cc3)c2C1)c1ccccc1` the figure was 0.0469 µM (active).
On to `COc1ccc2c3n(c(=NC(=O)c4cccnc4)nc2c1OC)CCN3`, for which the Potency is 7.43 µM (active).
A word on the viability: it is a read-out of living cells in per cent, often relative to untreated cells. As to `Clc1ccc(C(Cn2ccnc2)OCc2ccc(Sc3ccccc3)cc2)c(Cl)c1` (stereo not given), the “viability” value was 86.7% (inactive).
On to `CNC(=O)c1c(F)cccc1Nc1nc(Nc2cc3c(cc2OC)CCN3C(=O)CN(C)C)nc2[nH]ccc12`, for which the Potency is 16.6 µM (active).
For the compound `Cc1ccc(C2=Nc3ccc(Cl)cc3OC2)cc1`, the “viability” value was 79.4% (inactive).
With `Clc1ccc2ncc(-c3cccc(NC4CNC4)n3)n2c1`, the Potency was 20.9 µM (active).
As for `Cc1cc(OCCCS(C)(=O)=O)cc(C)c1-c1cccc(COc2ccc3c(c2)OC[C@H]3CC(=O)O)c1`, the “viability” value is 83.9% (inactive).
With `CC(C)NC[C@@H](C(=O)N1CCN(c2ncnc3c2[C@H](C)C[C@H]3O)CC1)c1ccc(Cl)cc1`, the Potency is 14.8 µM (active).

The nature of the next assay: Quantitative highthroughput screen to assess conditional lethalithy of P12 Ichikawa cells grown in Human Plasma-Like Medium with dialyzed fetal bovine serum (HPLM+ds) (AID 1963879). Particulars: ATP luminescence, 48 h; Potency: viability; series mostly up to 45.8 µM; viability: at the top concentration. Put shortly:
as §1
For `COc1cc2c(cc1OC)[C@@H]1Cc3ccc(OC)c(OC)c3CN1CC2`, the “viability” value was 95.5% (inactive).
As for `CCC(=O)NC[C@H](Cc1ccc(OCCc2nc(-c3ccccc3)oc2C)cc1)NC(C)=CC(=O)c1ccc(C(F)(F)F)cc1`, the Potency was 10.5 µM (active).
In the case of `CCOC(=O)N[C@@H]1CC[C@@H]2[C@@H](C1)C[C@H]1C(=O)O[C@H](C)[C@H]1[C@@H]2C=Cc1ccc(-c2cccc(F)c2)cn1`, the “viability” value is 82.8% (inactive).
Take `CCOc1ccccc1N=Nc1c(C)[nH]n(-c2nc(-c3ccccc3)cs2)c1=O`: the Potency is 16.6 µM (active).
On the same count and under the same terms, with `CO[C@@H]1[C@@H](O)[C@H](O)[C@@H](n2c3c(Cl)cccc3c3c4c(c5c6cccc(Cl)c6[nH]c5c32)C(=O)NC4=O)O[C@@H]1CO` the figure was 0.296 µM (active).
Take `N#CC(=C(N)Sc1ccccc1N)C(C#N)=C(N)Sc1ccccc1N`: the “viability” value was 87.3% (inactive).
Consider `C[C@]12C=CC(=O)C=C1CC[C@@H]1[C@@H]2[C@@H](O)C[C@@]2(C)[C@@H]1CC[C@]2(O)C(=O)CO`, for which the Potency is 16.6 µM (active).
Turning to `COc1nccc(-c2c(-c3ccc(F)cc3)ncn2C2CCNCC2)n1`, the “viability” value is 84.7% (inactive).
On to `COC(=O)C=CC(=O)OC`, for which the Potency is 0.935 µM (active).
Still for that read-out and setting: under `CC(C)OC(=O)[C@H](C)N[P@](=O)(OC[C@H]1O[C@@H](n2ccc(=O)[nH]c2=O)[C@](C)(F)[C@H]1O)Oc1ccccc1` stands 1.32 µM (active).
Still for that read-out and setting: under `CC(C)n1c(C=C[C@H](O)C[C@H](O)CC(=O)O)c(-c2ccc(F)cc2)c2ccccc21` stands 5.9 µM (active).
For the compound `OC[C@H]1O[C@@H](Oc2cc(O)cc(C=Cc3ccc(O)cc3)c2)[C@H](O)[C@@H](O)[C@H]1O`, the “viability” value is 100% (inactive).
As to `COc1cc(OC)c(C=CS(=O)(=O)Cc2ccc(OC)c(NCC(=O)O)c2)c(OC)c1`, the Potency is 0.264 µM (active).
Take `NC1=N[C@@]2(c3cc(NC(=O)c4ccc(F)cn4)ccc3F)COC[C@@H]2CS1`: the Potency was 1.87 µM (active).
For `Cc1nnc(C(C)C)n1C1C[C@H]2CC[C@@H](C1)N2CC[C@H](NC(=O)C1CCC(F)(F)CC1)c1ccccc1` (stereo not given in full), the Potency is 16.6 µM (active).
Still for that read-out and setting: under `COc1cc(CNC(=O)CCCCC=CC(C)C)ccc1O` stands 0.332 µM (active).
`C=CCc1ccc(O)c(-c2ccc(O)c(CC=C)c2)c1`: the Potency is 0.132 µM (active).
For `CC(C)N(CC[C@H](c1ccccc1)c1cc(CO)ccc1O)C(C)C`, the “viability” value is 101% (inactive).
Consider `CO[C@H]1C[C@@H]2CC[C@@H](C)[C@@](O)(O2)C(=O)C(=O)N2CCCC[C@@H]2C(=O)O[C@H]([C@H](C)C[C@@H]2CC[C@H](OC(=O)C(C)(CO)CO)[C@H](OC)C2)CC(=O)[C@H](C)C=C(C)[C@@H](O)[C@@H](OC)C(=O)[C@H](C)C[C@H](C)C=CC=CC=C1C`, for which the Potency is 6.62 µM (active).
Turning to `CCCCCCCCOc1ccccc1C(=O)Nc1ccc(C(=O)OCC[N+](C)(CC)CC)cc1`, the “viability” value was 85.3% (inactive).
Still for that read-out and setting: under `CO[C@H]1O[C@@H]2O[C@@]3(C)CC[C@@H]4[C@@H](C)CC[C@@H]([C@H]1C)[C@@]24OO3` stands 86.6% (inactive).
On to `CCCCCN=C(N)NN=Cc1c[nH]c2ccc(OC)cc12`, for which the Potency was 13.2 µM (active).
Still for that read-out and setting: under `CCOC1OC(=O)C[C@H]1NC(=O)[C@@H]1CCCN1C(=O)[C@@H](NC(=O)c1ccc(N)c(Cl)c1)C(C)(C)C` (stereo not given in full) stands 1.66 µM (active); under `Cc1[nH]c(C=C2C(=O)Nc3ccc(S(=O)(=O)N(C)c4cccc(Cl)c4)cc32)c(C)c1C(=O)N1CCN(C)CC1`, 18.7 µM (active).
For the compound `CCNC(=O)CCCC=CC[C@@H]1[C@H](C=CC(O)CCc2ccccc2)[C@@H](O)C[C@@H]1O` (stereo not given in full), the “viability” value is 97.4% (inactive).
On to `CN(C)C(=N)N=C(N)N`, for which the Potency is 26.4 µM (active).
